From PubChem BioAssay (NCATS)
Results filed as inconclusive are left out. Calls of active or inactive are those of the source. Calls come from the whole dose curve; as a rule, active = well fitted inhibition curve with a large enough effect; inconclusive = small, poorly fitted or top-dose-only effect; inactive = no such curve, though single readings can be large or run the other way.

How the values were obtained:
[1] = qHTS assay for measurement of the activity of small molecule inhibitors on Zika virus induced Caspase-3 activity in human iPSC derived neural progenitor cells (hNPCs) (AID 1224857); note: nearly all actives have a fitted effect of over 65% in size
Outline: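 Pretreat hNPCs with compound 1 h; infect ZIKV 2 FFU/cell; 6 h 37 C, 5% CO2; Caspase-Glo 3/7, 30 min RT; luminescence; normalize to no-virus and virus-only wells.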

[2] = qHTS assay for measurement of the activity of small molecule inhibitors on Zika virus induced Caspase-3 activity in human astrocytoma cells (AID 1224859)
Outline: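 Human SNB-19 astrocytoma cells in RPMI 1640 with 10% FBS receive compound one hour ahead of Zika virus at 2 FFU/cell. After 6 h infection, caspase-3/7 activity is detected by Caspase-Glo luminescence.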

| Compound | outcome [1] | outcome [2] |
| --- | --- | --- |
| COc1cccc(OC)c1C(=O)N[C@@H]1C(=O)N2[C@@H]1SC(C)(C)[C@@H]2C(=O)O | inactive | inactive |
| c1ccc(CNCCNCc2ccccc2)cc1 | inactive | inactive |
| C/C=C/c1ccc(OC)cc1 | inactive | inactive |
| CCCCOc1cc(C(=O)NCCN(CC)CC)c2ccccc2n1 | inactive | inactive |
| NC(CS)C(=O)O (stereo unspecified) | inactive | inactive |
| CCN(CC)CCOc1ccc(C(O)(Cc2ccc(Cl)cc2)c2ccc(C)cc2)cc1 (stereo unspecified) | inactive | inactive |
| COCc1c(C(C)C)nc(C(C)C)c(/C=C/[C@@H](O)C[C@@H](O)CC(=O)O)c1-c1ccc(F)cc1 | inactive | inactive |
| O=C1c2ccccc2C(=O)C1c1ccccc1 | inactive | inactive |
| CCOC(=O)[C@H](CCc1ccccc1)N[C@@H](C)C(=O)N1Cc2ccccc2C[C@H]1C(=O)O | inactive | inactive |
| COc1ccc(CCN2CCC(Nc3nc4ccccc4n3Cc3ccc(F)cc3)CC2)cc1 | inactive | inactive |
| CCOC(=O)COc1ccc2c(C)c(CCN(CC)CC)c(=O)oc2c1Cl | inactive |  |
| CCCCCCCCCCOCC(O)CN (stereo unspecified) | inactive | inactive |
| CN1CCCC(CC2c3ccccc3Sc3ccccc32)C1 (stereo unspecified) | inactive | inactive |
| NC[C@H]1O[C@H](O[C@H]2[C@H](O)[C@@H](O[C@H]3O[C@H](CO)[C@@H](O)[C@H](N)[C@H]3O)[C@H](N)C[C@@H]2N)[C@H](N)[C@@H](O)[C@@H]1O | inactive | inactive |
| CN(C)CCCOc1nn(Cc2ccccc2)c2ccccc12 | inactive | inactive |
| C[C@@H]1CN(CCCn2c3ccccc3c3ccccc32)C[C@H](C)N1 | inactive | inactive |
